Experimental data published in PubChem BioAssay AID2275 (Broad Institute, 2010).
Among all 30,000 compounds or so, about 190 (0.63%) were called active. No stated cut-off is given here; in the data, active means viability loss activity score above about 50%; inconclusive means no clear call, values can overlap the other calls; inactive means below about 35%. Shown is part of a subset that was picked to be rich in actives.

Experiment: BJeLR cell viability loss, primary screen, luminescence, CellTiterGlo ATP (AID 2275);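 further: higher score means fewer live cells and less ATP luminescence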
Settings: BJeLR fibroblasts viability, 48 h, hits give high values, concentration not given here; HRASV12, hTERT and SV40 LT/ST transformed unless noted
In the case of `CN[C@@H]1C[C@H]2O[C@@](C)([C@@H]1OC)n1c3ccccc3c3c4c(c5c6ccccc6n2c5c31)C(=O)NC4`, the viability loss activity score is reported as 127% (active).
In the case of `c1ccc2c(c1)[I+]c1ccccc1-2`, the viability loss activity score is reported as 73.2% (active).
In the case of `CC1N=C(c2ccccc2)c2ccccc2N(CCCOc2ccc(F)cc2)C1=O` (stereo not given), the viability loss activity score is reported as -3.72% (inactive).
In the case of `CCCCCCCCCCCCCC(=O)O[C@@H]1[C@@H](C)[C@@]2(O)[C@@H](C=C(CO)C[C@]3(O)C(=O)C(C)=C[C@@H]23)[C@@H]2C(C)(C)[C@]12OC(C)=O`, the viability loss activity score is reported as 4.17% (inactive).
For `COC1=C[C@@H]2[C@@H]3Cc4ccc(OC)c(O)c4[C@]2(CCN3C)CC1=O`, the viability loss activity score was 1.23% [setting not given] (inactive).
For `Fc1ccc(CNC2=NCCS2)cc1`, the viability loss activity score was 2.3% (inactive).
In the case of `C[C@H]1CCC/C=C/C2C[C@H](O)C[C@H]2[C@H](O)/C=C\C(=O)O1` (stereo not given in full), the viability loss activity score is reported as 74.4% (active).
In the case of `CC(C)(c1ccccc1)c1ccc(O)cc1`, the viability loss activity score is reported as 0.81% (inactive).
With `CC(=O)Nc1nc(C)c(Oc2ccccc2)c(OC(=O)N(C)C)n1` the viability loss activity score was -1.11% (inactive).
In the case of `CCN(CC)C(=O)c1ccc(N(Cc2ccccc2Cl)S(C)(=O)=O)cc1`, the viability loss activity score is reported as 5.52% (inactive).
In the case of `CN1CC=C(c2noc(CCC(=O)Nc3ccc(F)cc3F)n2)CC1`, the viability loss activity score is reported as 2.02% (inactive).
With `Cc1ccc(CSc2nnc(OC(=O)N(C)C)n2-c2cccc(Cl)c2)cc1` the viability loss activity score was 5.26% (inactive).
For `CCOC(=O)[C@@H]1[C@@H]2NC(=O)N[C@@]1(C)Oc1ccccc12`, the viability loss activity score was -1.85% [setting not given] (inactive).
For `CNC(=O)N(C)c1nnc(C(C)(C)C)s1`, the viability loss activity score was -2.35% [setting not given] (inactive).
In the case of `CC(C)c1ccc2c(c1O)CC[C@H]1C3=C(CC[C@]21C)C(=O)OC3`, the viability loss activity score is reported as 4.52% (inactive).
For `Fc1cccc(NC2=NCCS2)c1`, the viability loss activity score was 7.57% (inactive).
In the case of `O=C(O)C1C2CCC(O2)C1C(=O)N1CCN(C/C=C/c2ccccc2)CC1` (stereo not given), the viability loss activity score is reported as 8.76% (inactive).
For `CC(C)[C@@]1(NC(=O)[C@@H]2CC3c4cccc5[nH]cc(c45)C[C@H]3N(C)C2)O[C@@]2(O)[C@@H]3CCCN3C(=O)[C@H](Cc3ccccc3)N2C1=O` (stereo not given in full), the viability loss activity score was -5.08% (inactive).
With `C[C@H]1O[C@@H](O[C@H]2CC[C@]3(CO)C4CC[C@]5(C)[C@@H](C6=CC(=O)OC6)CC[C@]5(O)[C@@H]4CC[C@H]3C2)[C@H](O)[C@H](O)[C@@H]1O[C@@H]1O[C@H](CO)[C@@H](O)[C@H](O)[C@H]1O` (stereo not given in full) the viability loss activity score was 109% (active).
For `CN1C2C=C(N(C(=O)c3ccc(Cl)cc3)c3ccccc3)CC1CC2` (stereo not given), the viability loss activity score was 0.717% (inactive).
